# Results as given in PubChem BioAssay (NCI).
# About 83,000 compounds went through this panel and 20% of them were active in at least one assay; those are over-represented in the sample as a whole.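 Activity criterion: percent growth below 10, measured after cells in 96-well plates were exposed to a single compound concentration for 48 hours.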 Values without a mark were called inactive. Calls of active or inactive are those of the source.
# Tests used:
# Test in all cases: NCI-60 one-dose screen, 48 h (100 = growth as untreated, 0 = no growth, -100 = all killed)
# Details in all cases: 10 µM unless noted
# T-47D breast = system: T-47D breast
# BT-549 breast = system: BT-549 breast
# MDA-MB-435 melanoma = system: MDA-MB-435 melanoma
# SW-620 colon = system: SW-620 colon
# MCF7 breast = system: MCF7 breast
# HCT-116 colon = system: HCT-116 colon
# HCC-2998 colon = system: HCC-2998 colon
# KM12 colon = system: KM12 colon
SMILES,growth (T-47D breast),growth (BT-549 breast),growth (MDA-MB-435 melanoma),growth (SW-620 colon),growth (MCF7 breast),growth (HCT-116 colon),growth (HCC-2998 colon),growth (KM12 colon)
CS(=O)(=O)Nc1cc(-c2ccc3ncc(C#N)c(NCc4ccccc4O)c3c2)cnc1Cl,13%,-10% (active),5.99% (active),9.16% (active),1.5% (active),2.58% (active),-1.75% (active),10%
O=C(NNc1nc2cc(F)c(F)cc2n2c(CN3CC4CNCC4C3)ccc12)c1ncccn1 (stereo not drawn),13.8%,28.1%,20.4%,22.6%,9.66% (active),11.7%,24.7%,19.2%
CC(C)C[C@@H]1N[C@@]2(C(=O)Nc3ccccc32)[C@@H](c2ccc(F)cc2)[C@@H]1C(=O)c1ccc(O)cc1,76.5%,113%,102%,101%,92.5%,86.7%,108%,96.1%
N#Cc1cccc(/C(N)=N/C(N)=N/c2nc3ccccc3s2)c1,34.1%,49.3%,-39% (active),22.9%,23.1%,24%,55.7%,24.6%
CC(C)(C)n1cc(-c2ccnc(NCCCNS(=O)(=O)c3cccc(F)c3)n2)c(-c2ccc(Cl)c(O)c2)n1,75.1%,95.6%,101%,116%,97.9%,88.6%,114%,92.9%
CNC(=O)c1cc(Oc2ccc3nc(NC(=O)c4cc(N5CCOCC5)cc(C(F)(F)F)c4)sc3c2)ccn1,74.2%,88.1%,67.8%,107%,75.5%,63.1%,114%,71.3%
Cc1ccc2c(c1)Oc1nc(N)c(C#N)c(N)c1C2Sc1ccc(F)cc1 (stereo not drawn),-47.1% (active),-88.4% (active),-93.6% (active),-63.6% (active),-59.7% (active),-89.9% (active),-90.9% (active),-91.4% (active)
Cc1[nH]c(C(=O)Nc2ccccc2OCc2cccc(C(=O)N3CCC[C@@H](N)C3)c2)c(Cl)c1Cl,-55.2% (active),-89.4% (active),-96.6% (active),-75.9% (active),-77.5% (active),-82.1% (active),-92.5% (active),-80% (active)
CC(=O)c1cc(C(=O)N2c3ccccc3Sc3ccccc32)n2ccc3ccccc3c12,27.5%,37%,0.748% (active),26.3%,17.8%,24.4%,74.9%,31.7%
O=C(Nc1nc2ccc([N+](=O)[O-])cc2s1)Nc1ccccc1Cl,-0.208% (active),36.9%,19.6%,46.1%,55.8%,21.4%,47.6%,26.4%
N#C/C(=C\c1ccc(-c2ccc(Cl)cc2Cl)o1)c1ccc(F)cc1,78.8%,112%,93.7%,93.5%,66.9%,88.1%,105%,94.2%
C=CCn1c(SCC(=O)Nc2ccc(C(=O)/C=C/c3cc(OC)c(OC)c(OC)c3)cc2)nnc1-c1c[nH]c2ccccc12,49%,47.2%,5.25% (active),-0.994% (active),-30.8% (active),-66.1% (active),-28% (active),30.4%
Nc1nc(-c2cccc([N+](=O)[O-])c2)c(N=Nc2ccc(Br)cc2)s1,-26.9% (active),-29.6% (active),0.572% (active),-34.5% (active),7.63% (active),-76.6% (active),-31.6% (active),15.4%
CNC(=O)c1c(NC(=O)c2cccc(C(F)(F)F)c2F)sc2c1CCC(=O)C2,13.8%,21.3%,11.9%,14.2%,6.33% (active),5.58% (active),25.2%,3% (active)
O=C(CN1CCN(c2cc(=O)n(-c3ccccc3)c3ccccc23)CC1)Nc1cccc(C(F)(F)F)c1,19.7%,66.6%,61.4%,75%,29.1%,42.6%,84.8%,65.1%
COc1cc(/C=C2\C(=O)Nc3ccccc32)ccc1OCc1ccc(F)cc1,107%,116%,103%,106%,87.8%,107%,119%,101%

SMILES,growth (T-47D breast),growth (BT-549 breast),growth (MDA-MB-435 melanoma),growth (SW-620 colon),growth (MCF7 breast),growth (HCT-116 colon),growth (HCC-2998 colon),growth (KM12 colon)
CC(O)c1cc2ccccc2c(=O)o1 (stereo not drawn),104%,105%,96.3%,98.9%,91.5%,108%,99.9%,106%
O=C(Nc1nc2ccc([N+](=O)[O-])cc2s1)Nc1ccccc1Br,33.8%,71.7%,38.2%,39.2%,24.8%,18.1%,37.8%,15.1%
O=C(CSc1nnc(-c2ccc(Cl)cc2)n1-c1ccccc1)Nc1cccc(Cl)c1,48.2%,61.6%,72.9%,49.8%,65.1%,12.8%,83.8%,71.9%
CCC(NC(c1cc2cccc3ccc4cccc1c4c32)c1nnnn1C(C)(C)C)C1CCCCC1 (stereo not drawn),74.6%,50.5%,60%,61.5%,48.2%,40.6%,90.3%,67.8%
FC(F)(F)c1cc(Nc2cccc(Oc3ccc(NC4=NCCN4)nc3)c2)ccc1Cl,23.4%,44.7%,-40% (active),-75.8% (active),-42.5% (active),-48.5% (active),-58% (active),-60.4% (active)
COc1ccc([C@@H]2[C@@H](O)C(=O)N2c2cc(OC)c(OC)c(OC)c2)cc1F,68%,-18.5% (active),-12% (active),22.5%,9.59% (active),2.32% (active),5.15% (active),6.09% (active)
O=C(NNc1nc2cc(F)cc(F)c2n2cccc12)c1cnccn1,10.3%,24.1%,31.3%,21.7%,3.97% (active),12.3%,49.9%,28.7%
CCOc1cccc(-c2nc3sccn3c2-c2ccnc(S(C)(=O)=O)n2)c1,65.8%,122%,95%,103%,36%,92.6%,80.8%,87.6%
COc1c(N2CC3CCCNC3C2)c(F)cc2c(=O)c(C(=O)N/N=C/c3ccc4c(c3)OCO4)cn(C3CC3)c12 (stereo not drawn),76.7%,94.9%,102%,47.1%,14.6%,32.7%,54.8%,88%
COc1cc(Nc2c(C#N)cnn3cc(-c4cnn(CC(C)(C)O)c4)cc23)ccc1Cl,45.1%,85.5%,38.3%,56.5%,48%,40.2%,84.8%,19.1%
CC(Nc1c(C#N)cnc2ccc(-c3cnc(N)nc3)cc12)c1ccccc1 (stereo not drawn),9.18% (active),4.06% (active),15.5%,18.2%,8.42% (active),10.7%,8.61% (active),10.8%
CCNC(=O)N1CCc2cc(OC)c(OCCc3ccc(OC)c(N)c3)cc2C1c1ccc(C)cc1C (stereo not drawn),65.8%,-10.9% (active),13.4%,23.2%,17.2%,9.82% (active),20.6%,12.5%
CCO/C=N/C1=C(C#N)C(c2ccc(OC)cc2)c2sc3c(CC)cccc3c2O1 (stereo not drawn),35.8%,63%,-39.2% (active),35.3%,24.6%,24.1%,44.3%,18.9%
Cn1ccnc1C(=O)/C=C/c1ccc(CNC(=O)c2ccc(Cl)cc2)cc1,34%,16.5%,22.6%,9.22% (active),10.5%,-1.09% (active),13.1%,9.07% (active)
Cc1c(Cl)cccc1S(=O)(=O)Nc1ccc2c(c1)C(=O)N(C1CCC(=O)NC1=O)C2=O (stereo not drawn),44%,63.9%,96.2%,44.8%,88.2%,107%,67.9%,92.2%
